Compound activity as filed in PubChem.
The entries come from a sample that favours hits as a whole.
PKM2 inhibitor = inhibitors of human pyruvate kinase M2. P14618. AID 1634. Potency, µM (titrated, usually from 57.5 µM), inactives show at the highest dose activity change, negative = inhibition, usual class: inhibitors. purified PKM2, ATP generation, Kinase-Glo luminescence. 0.058% of 260,000 active; further: potency means the concentration at half of the fitted maximal effect; nearly all actives have a fitted effect of over 60% in size
Target sequence (P14618 whole entry, looked up): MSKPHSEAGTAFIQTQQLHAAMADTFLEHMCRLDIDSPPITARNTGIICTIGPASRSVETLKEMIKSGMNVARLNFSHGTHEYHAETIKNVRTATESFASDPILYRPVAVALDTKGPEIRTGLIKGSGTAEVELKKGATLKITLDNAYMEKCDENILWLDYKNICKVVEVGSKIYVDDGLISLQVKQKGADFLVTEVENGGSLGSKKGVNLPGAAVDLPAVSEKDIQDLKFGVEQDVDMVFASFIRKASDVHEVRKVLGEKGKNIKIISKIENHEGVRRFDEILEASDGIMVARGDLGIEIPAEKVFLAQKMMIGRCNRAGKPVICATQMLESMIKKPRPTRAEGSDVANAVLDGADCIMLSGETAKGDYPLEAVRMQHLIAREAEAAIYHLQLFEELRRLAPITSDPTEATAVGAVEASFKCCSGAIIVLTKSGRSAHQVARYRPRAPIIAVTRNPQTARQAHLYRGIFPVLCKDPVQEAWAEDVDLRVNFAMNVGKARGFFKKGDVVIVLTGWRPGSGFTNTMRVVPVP
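Coupled luciferase luminescence (Kinase-Glo) detects ATP generated from 0.1 mM ADP and 0.5 mM PEP in imidazole buffer pH 7.2 with KCl, MgCl2; 1 h at room temperature. Enzyme at intermediate activity; normalized to uninhibited and no-enzyme controls.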
PKM2 inh dose = confirmation of human pyruvate kinase M2 inhibitors, concentration-response; 50% of 55 active; purified hPK-M2, Kinase-Glo ATP luminescence, 1 h; Potency, µM (doses to about 57.5 µM), inactives show top-dose activity change, negative = inhibition, most hits filed as inhibitors; shares compounds with PKM2 inhibitor
PKM2 FLuc cs = blocks firefly luciferase, flagging PKM2 inhibitor artifacts | shares compounds with PKM2 inhibitor | 30% of 55 active | Kinase-Glo firefly luciferase, luminescence, 8 min | Potency, µM (titrated, usually from 57.5 µM), inactives show at the highest dose activity, negative = inhibition, usual class: inhibitors
PKM2 LDH couple = confirmation of human pyruvate kinase M2 inhibitors, coupled readout; shares compounds with PKM2 inhibitor; purified hPK-M2, LDH-coupled NADH fluorescence kinetic; Potency, µM (top dose mostly 57.5 µM), for the others: at the highest dose activity change, negative = inhibition, most hits filed as inhibitors; 55 tested, under 10 active
* hit, by the source's call; ? = inconclusive; / = no result given. The call rests on the fitted dose curve; in most records, active means well fitted curve in the direction sought with a large enough effect; inconclusive means small, poorly fitted or top-dose-only effect, or another doubt; inactive means no such curve, though single readings can be large; an effect the other way counts as inactive or inconclusive.

SMILES | PKM2 inhibitor | others
N#CCn1cnc2sc(-c3ccccc3)cc2c1=O | 31%
COc1ccc(-n2c(=S)[nH]c3ncccc3c2=O)cc1 | 0%
CS(=O)(=O)N(CC(=O)Nc1ccc(S(=O)(=O)N2CCOCC2)cc1)c1ccccc1Br | 32%
CC(=O)C1=C(S(=O)(=O)c2ccc(C)cc2)CS(=O)(=O)C1 | 30%
CCOc1ccc(C(=O)O/N=C(\N)c2ccccn2)cc1 | 7.9µM* | PKM2 inh dose=5.8µM*;PKM2 FLuc cs=6.5µM*;PKM2 LDH couple=-10%
Cc1ccc(Nc2c(-c3ccc(C)s3)nc3cccc(C)n23)cc1 | / | PKM2 inh dose=?;PKM2 FLuc cs=0%;PKM2 LDH couple=16%
O=C(O)CCc1ccc(-c2cccs2)n1CCc1ccccc1 | 62%
CC(C)c1ccc(CN2CC(C(=O)Nc3ccccc3)CC2=O)cc1 (stereo unspecified) | 2%
N#C/C(=C/Nc1ccccc1C(=O)O)C(N)=O | -8%
CC(C)CN(C(=O)CSc1nnnn1-c1ccccc1)c1c(N)n(CC(C)C)c(=O)[nH]c1=O | 37%
CC(NC(=O)Cc1cccs1)c1ccccc1 (stereo unspecified) | 122%
CCOC(=O)N1CCN(S(=O)(=O)c2ccc(OCC)cc2)CC1 | 35%
Cc1nc2cc(-c3ccccc3)sc2c(=O)n1N | 3.5µM* | PKM2 inh dose=3.7µM*;PKM2 FLuc cs=2.6µM*;PKM2 LDH couple=-5%
COc1ccc(-c2nc3cccc(C)n3c2Nc2ccc(C)cc2)cc1 | / | PKM2 inh dose=6%;PKM2 FLuc cs=-3%;PKM2 LDH couple=?
Cc1ccc(CNC(=O)[C@@H]2C[C@H]2[C@@H](NP(=O)(c2ccccc2)c2ccccc2)c2ccccc2)o1 | 41%
O=C(Nc1cc([N+](=O)[O-])ccc1N1CCCC1)c1ccco1 | 49%
CN(C(=O)CSc1nc2ccccc2s1)c1c(N)n(Cc2ccccc2)c(=O)[nH]c1=O | 33%
COc1ccc(OCC(O)CNS(=O)(=O)c2cccc(Cl)c2)cc1 (stereo unspecified) | 36%
C=Cc1ccc2c(c1)N(C)C(=C)S2 | 31%
O=C(O)c1ccccc1NS(=O)(=O)c1cccc(-n2sc3ccccc3c2=O)c1 | -51%
CCOC(=O)Cn1c(=O)oc2cc(S(=O)(=O)Nc3ccc(F)cc3)ccc21 | 32%
COc1ccc(C(=O)NCCN2C(=O)S/C(=C\c3cccnc3)C2=O)cc1[N+](=O)[O-] | 97%
CC1S/C(=N/N=C/c2ccco2)N(Cc2ccccc2)C1=O (stereo unspecified) | 93%
CCOc1ccc(NC(c2ccccn2)c2oc(CO)cc(=O)c2O)cc1 (stereo unspecified) | 41%
CCCCCCCN1CCC(=O)N([C@H](CO)c2ccccc2)CC1 | 31%
SMILES | PKM2 inhibitor | others
CC1CCN(CC(=O)Nc2ccc(S(=O)(=O)NC3CC3)cc2)CC1 | 36%
CC1=C(C#N)C(=O)N(C2CCS(=O)(=O)C2)C(=O)/C1=C\c1ccc(C)o1 (stereo unspecified) | 49%
Cc1ccccc1Nc1c(-c2ccccc2)nc2cccc(C)n12 | / | PKM2 inh dose=4%;PKM2 FLuc cs=-2%;PKM2 LDH couple=?
CCCCCC1CCC(C(=O)N2CCOCC2)CC1 (stereo unspecified) | 44%
CSc1ccc(S(=O)(=O)N2CCC(C(=O)NCc3ccccn3)CC2)cc1 | 35%
C/C(=N\NC(=O)C1CCCN(S(=O)(=O)c2ccccc2)C1)c1ccccn1 (stereo unspecified) | 2%
N/C(=N\OC(=O)c1ccccc1)c1ccccn1 | 4µM* | PKM2 inh dose=9.2µM*;PKM2 FLuc cs=4.1µM*;PKM2 LDH couple=-9%
N/C(=N\OC(=O)CCCN1C(=O)c2ccccc2C1=O)c1ccccn1 | 55%
